Results taken from PubChem BioAssay AID1159580 (chemical genetic matrix, 2015).
Among all 5,500 compounds or so, about 2,000 (36%) were called active. Roughly 18% stayed inconclusive and do not appear here. No stated cut-off is given here; in the data, active means normalized growth mostly below about 0.91 (no sharp cut-off); inconclusive means no clear call, values can overlap the other calls; inactive means mostly above about 0.92. Some of the results follow.

Assay: chemical genetic growth profiling, strain panel (AID 1159580);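 further: tested at 20 µM; growth read once vehicle control cultures reached saturation at 30 °C; 1 = growth at the plate median or of vehicle wells; lower values mean less growth of the strain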
Settings: S. cerevisiae deletion strains, growth OD

Measured: normalized growth

COC(=O)c1c(OC)cc2c(c1C)Oc1c(Cl)c(OC(C)=O)c(Cl)c(C)c1C(=O)O2
inactive: locus YAL021C, strain ccr4, hits give low values 1.02 | locus YAL026C, strain drs2, hits give low values 1 | locus YAL030W, strain snc1, hits give low values 0.994 | locus YBL061C, strain skt5, hits give low values 0.977 | locus YBR009C, strain hhf1, hits give low values 1.02 | locus YBR021W, strain FUR4, hits give low values 1.03 | locus YBR023C, strain chs3, hits give low values 0.978 | locus YBR171W, strain sec66, hits give low values 1 | locus YBR229C, strain ROT2, hits give low values 0.989 | locus YBR231C, strain swc5, hits give low values 0.987 | locus YBR279W, strain paf1, hits give low values 0.982 | locus YCL011C, strain gbp2, hits give low values 1.02 | locus YCL016C, strain dcc1, hits give low values 0.99 | locus YCL029C, strain bik1, hits give low values 1.01 | locus YCL061C, strain MRC1, hits give low values 1.01 | locus YCL069W, strain vba3, hits give low values 0.998 | locus YCR088W, strain abp1, hits give low values 0.988 | locus YDL005C, strain med2, hits give low values 1 | locus YDL035C, strain GPR1, hits give low values 1.01 | locus YDL040C, strain nat1, hits give low values 0.955 | locus YDL074C, strain BRE1, hits give low values 1.05 | locus YDL101C, strain DUN1, hits give low values 1.01 | locus YDL134C, strain PPH21, hits give low values 1.02 | locus YDL185W, strain tfp1, hits give low values 1.01 | locus YDL192W, strain arf1, hits give low values 1.01 | locus YDR001C, strain nth1, hits give low values 0.992 | locus YDR069C, strain doa4, hits give low values 0.998 | locus YDR101C, strain arx1, hits give low values 1.01 | locus YDR137W, strain rgp1, hits give low values 0.947 | locus YDR159W, strain sac3, hits give low values 0.948 | locus YDR162C, strain NBP2, hits give low values 1.03 | locus YDR195W, strain ref2 1.03 | locus YDR297W, strain sur2, hits give low values 1 | locus YDR318W, strain mcm21, hits give low values 1 | locus YDR334W, strain swr1, hits give low values 0.99 | locus YDR335W, strain msn5, hits give low values 1 | locus YDR388W, hits give low values 1.01 | locus YDR392W, strain spt3, hits give low values 0.866 | locus YDR502C, strain sam2, hits give low values 1 | locus YEL003W, strain gim4, hits give low values 1 | locus YEL037C, strain rad23, hits give low values 0.984 | locus YEL061C, strain CIN8 (second series), hits give low values 0.979 | locus YEL061C, strain CIN8, hits give low values 0.999 | locus YER015W, strain faa2, hits give low values 1.01 | locus YER016W, strain bim1, hits give low values 0.971 | locus YER110C, hits give low values 1.02 | locus YER111C, strain swi4, hits give low values 0.985 | locus YER155C, strain BEM2 (second series), hits give low values 1.01 | locus YER155C, strain BEM2, hits give low values 0.992 | locus YER167W, strain BCK2, hits give low values 1.02 | locus YFR010W, strain ubp6, hits give low values 0.975 | locus YGL078C, strain dbp3, hits give low values 1.01 | locus YGL086W, strain mad1, hits give low values 1.02 | locus YGL167C, strain pmr1, hits give low values 0.942 | locus YGL173C, strain kem1, hits give low values 0.983 | locus YGL227W, strain vid30, hits give low values 1 | locus YGL240W, strain doc1, hits give low values 0.964 | locus YGL248W, strain PDE1, hits give low values 1.01 | locus YGL253W, strain hxk2, hits give low values 0.977 | locus YGR078C, strain PAC10, hits give low values 1.01 | locus YGR135W, strain pre9, hits give low values 1.01 | locus YGR252W, strain gcn5, hits give low values 1.11 | locus YHR013C, strain ard1, hits give low values 0.966 | locus YHR027C, strain rpn1, hits give low values 1 | locus YHR030C, strain SLT2, hits give low values 1 | locus YHR079C, strain IRE1 (second series), hits give low values 0.997 | locus YHR094C, strain hxt1, hits give low values 1.01 | locus YHR129C, strain ARP1, hits give low values 1 | locus YHR142W, strain chs7, hits give low values 0.985 | locus YHR200W, strain rpn10, hits give low values 1.02 | locus YIL066C, strain RNR3, hits give low values 1.03 | locus YIL073C, strain SPO22, hits give low values 1.09 | locus YIL125W, strain kgd1, hits give low values 1.02 | locus YIR030C, strain dcg1, hits give low values 0.998 | locus YJL092W, strain hpr5, hits give low values 0.992 | locus YJL095W, strain BCK1 (second series), hits give low values 0.975 | locus YJL095W, strain BCK1, hits give low values 1.02 | locus YJL115W, strain asf1, hits give low values 0.996 | locus YJL129C, strain trk1, hits give low values 1.01 | locus YJL134W, strain LCB3, hits give low values 0.998 | locus YJL154C, strain vps35, hits give low values 0.972 | locus YJL164C, strain tpk1, hits give low values 1.01 | locus YJL166W, strain qcr8, hits give low values 1.01 | locus YJL168C, strain set2, hits give low values 0.996 | locus YJL187C, strain SWE1 (second series), hits give low values 1.02 | locus YJL187C, strain SWE1, hits give low values 0.975 | locus YJR043C, strain POL32, hits give low values 1.04 | locus YKL009W, strain mrt4, hits give low values 1.01 | locus YKL068W, hits give low values 0.988 | locus YKL085W, strain MDH1 (second series), hits give low values 1 | locus YKL085W, strain MDH1, hits give low values 1 | locus YKL160W, strain elf1, hits give low values 0.982 | locus YKL190W, strain CNB1, hits give low values 1.01 | locus YKR001C, strain vps1, hits give low values 1.04 | locus YKR026C, strain gcn3, hits give low values 0.996 | locus YKR091W, strain srl3, hits give low values 0.989 | locus YLL001W, strain dnm1, hits give low values 0.992 | locus YLL026W, hits give low values 1 | locus YLL041C, strain sdh2, hits give low values 0.988 | locus YLR027C, strain aat2, hits give low values 0.986 | locus YLR039C, strain RIC1, hits give low values 1.02 | locus YLR058C, strain SHM2, hits give low values 1 | locus YLR102C, strain apc9, hits give low values 1.01 | locus YLR221C, strain rsa3, hits give low values 1.01 | locus YLR258W, strain gsy2, hits give low values 0.998 | locus YLR262C, strain YPT6 (second series), hits give low values 0.979 | locus YLR262C, strain YPT6, hits give low values 1.03 | locus YLR268W, strain sec22, hits give low values 1.02 | locus YLR320W, strain mms22, hits give low values 0.946 | locus YLR330W, strain CHS5, hits give low values 0.998 | locus YLR342W, strain FKS1 (second series), hits give low values 1.05 | locus YLR342W, strain FKS1, hits give low values 0.978 | locus YLR357W, strain rsc2, hits give low values 1.02 | locus YLR370C, strain arc18, hits give low values 0.973 | locus YLR371W, strain rom2, hits give low values 1.01 | locus YLR384C, strain iki3, hits give low values 0.961 | locus YLR418C, strain cdc73, hits give low values 1.07 | locus YML016C, strain PPZ1, hits give low values 1 | locus YML032C, strain rad52, hits give low values 1.02 | locus YML120C, strain ndi1, hits give low values 1.01 | locus YML124C, strain tub3, hits give low values 1.03 | locus YMR058W, strain fet3, hits give low values 0.988 | locus YMR078C, strain ctf18, hits give low values 1.01 | locus YMR125W, strain sto1, hits give low values 0.997 | locus YMR129W, hits give low values 0.999 | locus YMR205C, strain PFK2, hits give low values 0.981 | locus YMR223W, strain ubp8, hits give low values 1 | locus YMR231W, strain pep5, hits give low values 0.974 | locus YMR263W, strain SAP30, hits give low values 1.02 | locus YMR307W, strain GAS1, hits give low values 1.03 | locus YNL067W, strain RPL9B, hits give low values 1.02 | locus YNL071W, strain lat1, hits give low values 0.997 | locus YNL209W, strain ssb2, hits give low values 1.01 | locus YNL233W, strain BNI4, hits give low values 1.03 | locus YNL248C, strain rpa49, hits give low values 0.995 | locus YNL250W, strain rad50, hits give low values 1.02 | locus YNL271C, strain bni1, hits give low values 1.02 | locus YNL298W, strain CLA4, hits give low values 1.03 | locus YNL307C, strain MCK1, hits give low values 1 | locus YNL322C, strain KRE1 (second series), hits give low values 1.02 | locus YNR049C, strain mso1, hits give low values 0.982 | locus YNR052C, strain pop2, hits give low values 1.01 | locus YOL006C, strain TOP1, hits give low values 1.29 | locus YOL012C, strain htz1 1.01 | locus YOL147C, strain pex11, hits give low values 0.999 | locus YOR001W, strain rrp6, hits give low values 0.988 | locus YOR061W, strain CKA2, hits give low values 1 | locus YOR069W, strain VPS5, hits give low values 1.01 | locus YOR070C, strain gyp1, hits give low values 0.974 | locus YOR080W, strain dia2, hits give low values 0.977 | locus YOR083W, strain WHI5, hits give low values 1.03 | locus YOR106W, strain vam3, hits give low values 1.03 | locus YOR136W, strain idh2, hits give low values 1.04 | locus YOR144C, strain elg1, hits give low values 1 | locus YOR184W, strain ser1, hits give low values 0.995 | locus YOR265W, strain rbl2, hits give low values 0.981 | locus YOR270C, strain vph1, hits give low values 0.96 | locus YOR290C, strain snf2, hits give low values 0.999 | locus YOR316C, strain cot1, hits give low values 1 | locus YPL051W, strain arl3, hits give low values 0.976 | locus YPL055C, strain LGE1, hits give low values 1.07 | locus YPL078C, strain atp4, hits give low values 0.996 | locus YPL106C, strain sse1, hits give low values 1.07 | locus YPL240C, strain hsp82, hits give low values 1 | locus YPR119W, strain clb2, hits give low values 1 | locus YPR141C, strain kar3, hits give low values 1.01 | locus YPR163C, strain tif3, hits give low values 1.02 | locus YPR167C, strain met16, hits give low values 0.992 | strain wtn01, hits give low values 1.03
